Data published in PubChem BioAssay AID1851 (National Center for Advancing Translational Sciences (NCATS), 2009).
“And” between values parts separate entries of the source, which are not always exact repeats. Identical values can stand only once. Among all 16,000 compounds or so, about 4,000 (25%) were called active. Inconclusive results (about 26%) are left out. The call rests on the fitted dose curve; in most records, active means well fitted curve in the direction sought with a large enough effect; inconclusive means small, poorly fitted or top-dose-only effect, or effect the other way; inactive means no such curve, though single readings can be large or run the other way. Only a sample is shown.

target: Cytochrome P450 2C9 (Homo sapiens) (UniProt P11712); assay: Cytochrome panel assay with activity outcomes; details: recombinant CYP, pro-luciferin dealkylation, luminescence, p450-cyp2c9; series mostly up to 57.1 µM; activity, negative = inhibition: at the top concentration
Sequence (P11712 whole entry, looked up): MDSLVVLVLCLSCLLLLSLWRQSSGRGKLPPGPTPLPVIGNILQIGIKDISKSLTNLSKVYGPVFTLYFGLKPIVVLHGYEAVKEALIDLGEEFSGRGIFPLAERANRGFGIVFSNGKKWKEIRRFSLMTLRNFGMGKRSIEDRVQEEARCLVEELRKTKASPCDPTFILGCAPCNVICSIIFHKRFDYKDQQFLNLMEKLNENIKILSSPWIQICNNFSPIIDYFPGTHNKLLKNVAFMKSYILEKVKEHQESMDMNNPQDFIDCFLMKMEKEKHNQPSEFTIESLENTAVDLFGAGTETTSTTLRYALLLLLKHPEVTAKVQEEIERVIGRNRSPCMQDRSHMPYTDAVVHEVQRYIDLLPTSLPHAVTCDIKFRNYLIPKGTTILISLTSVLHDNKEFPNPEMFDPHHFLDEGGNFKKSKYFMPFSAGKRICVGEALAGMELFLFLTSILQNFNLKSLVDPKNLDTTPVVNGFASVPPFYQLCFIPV
On the % scale 0 is the no-effect control and ±100 the full control effect.

Row | Structure (SMILES) | AC50 | activity, negative = inhibition
1 | CCc1c2c(nc3c(C(C)C)cccc13)-c1cccc(=O)n1C2 | 15.8 µM (active) | –
2 | CC1=C(CC(=O)O)c2cc(F)ccc2/C1=C\c1ccc(S(C)(=O)=O)cc1 | – | -6.18% (inactive)
3 | COC(=O)N1CCC2(CC1)CN(C(=O)Nc1ccc(OC)cc1)C2 | – | -26.8% (inactive)
4 | CC1(C)Cc2c(sc3nc(SCC(=O)NCc4ccccc4)n(-c4ccccc4)c(=O)c23)CS1 | 6.31 µM (active) | –
5 | O=C1c2c(O)cc(O)cc2O[C@@H](c2ccc(O)c(O)c2)[C@H]1O | – | -23.7% (inactive)
6 | CCc1noc(N)c1C(=O)Nc1ccc(F)c(Cl)c1 | 14.1 µM (active) | –
7 | CC(=O)Nc1ccc2c(c1)OCCOCCOc1cc(NC(C)=O)ccc1OCCOCCOCCO2 | – | -15% (inactive)
8 | CCCCCCN1C=CC(=C/C=C(\C#N)C(=O)OCC)C=C1 | 2.24 µM (active) | –
9 | Nc1nc(Br)c2ccccc2c1-c1ccc(F)cc1 | – | -33.3% (inactive)
10 | COc1cccc(C(=O)Nc2ccc(NC(=O)c3ccco3)cn2)c1 | 14.1 µM (active) | –
11 | O=C(N/C(=C/c1ccc(Br)cc1)c1nc2ccccc2[nH]1)c1ccco1 | – | -21.8% (inactive)
12 | COCCn1c(=O)c(-c2cccc(C#N)c2)nc2cnc(OCc3ccccc3)nc21 | 10 µM (active) | –
13 | CC1CN(C(=O)c2cc3c(s2)CCC3)CC(C)O1 (stereo not given) | inactive | –
14 | CCOC(=O)c1sc(NS(=O)(=O)c2ccccc2)nc1C | 1 µM (active) | –
15 | CN1CCN(C(=O)c2ccc(-n3cccc3)cc2)CC1 | – | 9.87% (inactive)
16 | COc1cccc(Cn2c(=O)c(-c3cccc(C#N)c3)nc3cnc(N4CCN(C)CC4)nc32)c1 | – | -3.2% (inactive)
17 | CCCc1nnc(NC(=O)CCC(=O)N2CCN(c3ccccn3)CC2)s1 | – | -20.6% (inactive)
18 | OC1CC2CC[C@H](C1)N2CCCN1c2ccccc2Sc2ccc(Cl)cc21 (stereo not given in full) | – | 8.65% [at 11.4 µM] (inactive)
19 | COc1cccc(Cn2c(=O)c(CCc3ccccc3)nc3cnc(N4CCN(C)CC4)nc32)c1 | 25.1 µM (active) | –
20 | Cc1ccc(C(=O)NNC(=O)c2cc3cc4ccccc4nc3s2)cc1 | – | -26% (inactive)
21 | O=C(Nc1cccc(F)c1)/C(=C\c1ccco1)NC(=O)c1cccs1 | 31.6 µM (active) | –
22 | Cc1ccc(C(=O)N/C(=C\c2ccc(Br)cc2)c2nc(=S)[nH][nH]2)cc1 | 8.91 µM (active) | –
23 | Cc1nn(-c2ccc(F)cc2)c(C)c1NS(=O)(=O)c1ccc2ccccc2c1 | 12.6 µM (active) | –
24 | COc1ccc(-n2c(=O)c(-c3cccs3)nc3cnc(N4CCNCC4)nc32)cc1 | – | -27.1% (inactive)

Row | Structure (SMILES) | AC50 | activity, negative = inhibition
25 | CCC(C)(C)N=C(NC#N)Nc1cccnc1 | – | 20.6% (inactive)
26 | CC(C)NCCOCCSc1ccc(Cl)cc1 | – | -5.95% (inactive)
27 | Cc1cc(NC(=O)CN2C(=O)NC(C)(c3ccc(OC(F)F)cc3)C2=O)no1 (stereo not given) | – | -3.66% (inactive)
28 | Cc1ccc(C(C2C(=O)CC(C)(C)CC2=O)C2C(=O)CC(C)(C)CC2=O)s1 | 28.2 µM (active) | –
29 | N#Cc1cccc(NC(=O)N2CC3(CCN(C(=O)c4cc(C(F)(F)F)cc(C(F)(F)F)c4)CC3)C2)c1 | 12.6 µM (active) | –
30 | Cc1cccc(CNc2nc(-c3ccoc3)nc3ccccc23)c1 | – | -6.69% [at 2.29 µM] (inactive)
31 | CCOC(=O)c1ccccc1NC(=O)/C(C)=C/C(=O)O | – | -17% (inactive)
32 | CCCn1nc(NC(=O)CC(C)C)c2cc3ccccc3nc21 | 2 µM (active) | –
33 | Cc1nc2ccccc2nc(C)c1=NO | – | 18.4% (inactive)
34 | Clc1ccc2c(c1)C=Nc1c(NCc3ccccc3)ncnc1O2 | – | -15.6% (inactive)
35 | C#CCCCO/N=C1/C[C@@H](O)[C@@H](O)[C@@H]2[C@@H]3C(=O)N(CC)C(=O)[C@H]3CC[C@H]12 | – | 3.17% [at 11.4 µM] (inactive)
36 | COC(=O)C(NC(=O)c1ccccc1)=C1C=C(C)OC(C)=C1 | – | -8.95% (inactive)
37 | CN1/C(=C\C=[N+](C)c2ccccc2)C(C)(C)c2ccccc21 | – | 1.48% (inactive)
38 | N#Cc1ccc(CN2CC[C@@]3(CCCN(C(=O)c4cc(C(F)(F)F)cc(C(F)(F)F)c4)C3)C2)cc1 | inactive | –
39 | CCc1cc2c(nc1CC)CCN(CC/C(C)=N/O[C@@H]1O[C@H](COC(C)=O)[C@H](OC(C)=O)[C@H](OC(C)=O)[C@H]1OC(C)=O)C2 | – | 1.56% [at 11.4 µM] (inactive)
40 | C=CC1=C[C@@H](O)C2OC2C12OCCCO2 (stereo not given in full) | – | 12.2% [at 11.4 µM] (inactive)
41 | O=C(Nc1ncc(Cc2ccccc2)s1)C1COc2ccccc2O1 (stereo not given) | 6.31 µM (active) | –
42 | Cn1c(=O)c(-c2cccc(C#N)c2)nc2cnc(Oc3ccccc3)nc21 | – | 4.28% (inactive)
43 | Cc1ccc(S(=O)(=O)c2c(C)nn(C(C)(C)C)c2OC(=O)c2cccs2)cc1 | 3.16 µM (active) | –
44 | O=C(c1ccco1)N1CCC2(CCCN(c3ccccc3)C2)CC1 | – | 9.69% (inactive)
45 | Cn1cccc1C(=O)N1CCC2(CC1)CCN(c1cccc(-c3ccccc3)c1)CC2 | – | 9.6% (inactive)
46 | Cc1ccc(S(=O)(=O)N[C@H]2COC(=O)[C@H](C)COC(=O)[C@H](C)NC(=O)C/C=C\[C@H]2C)cc1 | – | 2.34% [at 11.4 µM] (inactive)
47 | COc1ccc(CC(=O)Nc2cccc(-c3nnc(-c4ccco4)o3)c2)cc1 | 0.316 µM (active) | –
48 | O=C(NCC1CCCO1)c1nn2c(c1Cl)NC(c1ccc(F)cc1)CC2C(F)(F)F (stereo not given) | 25.1 µM (active) | –

Row | Structure (SMILES) | AC50 | activity, negative = inhibition
49 | c1ccc(CNc2ccnc(-c3cccnc3)n2)cc1 | – | -12.1% [at 2.29 µM] (inactive)
50 | COc1cc2c(cc1OC)CN(C(=S)Nc1ccccc1)CC2 | 4.47 µM (active) | –
51 | Cc1cc(Cc2cc(Cc3cc(C)cc(C(C)(C)C)c3O)c(C)cc2C)c(O)c(C(C)(C)C)c1 | 3.16 µM (active) | –
52 | O=C(N/N=C/c1ccncc1)c1cc([N+](=O)[O-])cc([N+](=O)[O-])c1O | 0.0631 µM (active) | –
53 | Cc1cccc(N(C)S(=O)(=O)c2ccc3[nH]c(=O)c(=O)[nH]c3c2)c1 | 4.47 µM (active) | –
54 | CCOC(=O)Cc1csc(NS(=O)(=O)c2ccccc2)n1 | 5.01 µM (active) | –
55 | C[N+](C)(C)c1cc2c(nn1)Nc1ccccc1S2 | – | -3.44% [at 11.4 µM] (inactive)
56 | O=C(O)c1ccc(CNCc2ccccc2)cc1 | – | 10.3% [at 11.4 µM] (inactive)
57 | C/C(=N/NS(=O)(=O)c1ccc(C)cc1)c1cccc(NC(=O)c2cccc(Cl)c2)c1 | 3.98 µM (active) | –
58 | CN(C)c1ccc(-c2ccc3ncnc(N(C)C)c3c2)cc1 | – | -17.4% [at 2.29 µM] (inactive)
59 | CC1(C)Cc2c(sc3nc(-c4ccccc4)n(N)c(=O)c23)CO1 | 12.6 µM (active) | –
60 | Cc1cnc(CNc2nc(-c3ccc(N(C)C)cc3)nc3ccccc23)cn1 | – | -14.7% [at 2.29 µM] (inactive)
61 | Cn1c(=O)n(C)c2cc(/C=N/n3cnnc3)ccc21 | 2.24 µM (active) | –
62 | CCC1(C)Nc2ccccc2C(=O)N1O (stereo not given) | – | 12.4% (inactive)
63 | O=C(O)[C@H]1CN[C@H](C(=O)O)C1 | – | 0.543% (inactive)
64 | COc1ccc2c(OC)c3ccoc3nc2c1OC | – | 19.1% [at 25.6 µM] (inactive)
65 | O=c1c(-c2ccc(F)c(F)c2)nc2cncnc2n1C1CC1 | – | 12.8% (inactive)
66 | c1ccc(CCCNc2nnnc3ccccc23)cc1 | – | -19.1% [at 11.4 µM] (inactive)
67 | CN(C)c1ccc(C(c2ccc(N(C)C)cc2)c2ccc([N+](=O)[O-])cc2)cc1 | – | -7.57% [at 11.4 µM] (inactive)
68 | O=C(CSc1nc2ccccc2o1)Nc1nc2ccccc2s1 | 3.98 µM (active) | –
69 | O=c1ccc(Oc2nc(N3CCOCC3)nc(N3CCOCC3)n2)n[nH]1 | – | -26.1% (inactive)
70 | CCC(C)NC(=O)C1CCN(C(=O)c2ccccc2)CC1 (stereo not given) | – | -9.04% (inactive)
71 | Cc1ccc(Sc2nc(-c3ccccc3)ccc2C#N)cc1 | 7.94 µM (active) | –
72 | CC(=O)NCCNc1nc(-c2ccc3c(c2)OCO3)nc2ccccc12 | – | 5.84% [at 2.29 µM] (inactive)

Row | Structure (SMILES) | AC50 | activity, negative = inhibition
73 | C(=Nc1cnc2ccccc2c1)c1ccc2ccccc2n1 | – | 3.29% [at 11.4 µM] (inactive)
74 | O=C(Cn1ccc([N+](=O)[O-])n1)NCc1cccs1 | – | -58.8% (inactive)
75 | CC1CCN(C(=O)c2ccc(COc3ccccc3Cl)o2)CC1 | 17.8 µM (active) | –
76 | Oc1ccc([C@@H]2CNCc3sccc32)cc1O | inactive | –
77 | CCCCCOc1ccc(OC(=O)c2ccncc2)cc1 | 2.82 µM (active) | –
78 | O=C(CN(Cc1ccco1)C(=O)c1cccc(Cl)c1)Nc1c(Cl)cc(Cl)cc1Cl | 11.2 µM (active) | –
79 | O=C(O)[C@H]1CCCC[C@@H]1C(=O)Nc1nc2ccccc2[nH]1 | – | 2.98% [at 11.4 µM] (inactive)
80 | COc1cccc(-c2nnc3sc(-c4ccc(C)cc4)nn23)c1 | 10 µM (active) | –
81 | COc1ccc(NC(=O)CSc2ccc3c4c(cccc24)C(=O)c2ccccc2-3)cc1 | 0.562 µM (active) | –
82 | O=c1c(-c2nnc(SCc3ccc(Cl)cc3Cl)o2)cccn1Cc1ccccc1 | 11.2 µM (active) | –
83 | Oc1ccc(CNCc2ccccc2)c2cccnc12 | – | -9.84% [at 11.4 µM] (inactive)
84 | C=CCSC1=Nc2sccc2C2=NC(=O)CN12 | – | -5.09% (inactive)
85 | Cc1cc(C)n(Cc2ccc(NC(=O)c3ccc(COc4ccccc4Br)cc3)cc2)n1 | 1.12 µM (active) | –
86 | CC(=O)OC[C@H]1O[C@@H](O/N=C\[C@@H](C)[C@H](OCc2ccccc2)C(C)C)[C@H](OC(C)=O)[C@@H](OC(C)=O)[C@H]1OC(C)=O | – | 1.31% [at 11.4 µM] (inactive)
87 | CC(C)NC(=O)N1CCCC2(CCN(C(=O)c3csnn3)CC2)C1 | – | -5.11% (inactive)
88 | CCc1cc2c(nc1CC)CCN(CC/C(C)=N/O[C@@H](C)c1cn([C@H](CO)Cc3ccccc3)nn1)C2 | – | 1.31% [at 11.4 µM] (inactive) and -5.84% [at 11.4 µM] (inactive)
89 | CC(C)[C@]1(Cl)CC[C@@H]2[C@]3(C)CCC[C@@](C)(C(=O)O)[C@H]3C[C@H](Cl)[C@@]2(Cl)[C@H]1Cl | – | -25.3% [at 11.4 µM] (inactive)
90 | CN(C)c1ccc(/C=N\NC(=O)c2cnc3ccccc3c2)cc1 | – | -6.78% [at 11.4 µM] (inactive)
91 | COc1cccc(Nc2ncc3nc(-c4cn(C)c5ccccc45)c(=O)n(CCC#N)c3n2)c1 | – | -6.19% (inactive)
92 | NC1=NC2(CCCCCC2)n2c(nc3ccccc32)N1 | – | -11.5% (inactive)
93 | CCOc1cc(C2NN=C(c3ccccc3)S2)ccc1OCc1ccccc1Cl (stereo not given) | 8.91 µM (active) | –
94 | C=CCn1c(SCC(=O)Nc2ncc(Cc3ccc(Br)cc3)s2)nnc1-c1ccncc1 | – | -0.753% (inactive)
95 | COCCn1c(=O)c(-c2cn(C)c3ccccc23)nc2cnc(Oc3cccc(Cl)c3)nc21 | – | -20.2% (inactive)
